“And” between values parts separate entries of the source, which are not always exact repeats. Identical values can stand only once. Inconclusive results are not listed. Entries that show only a call come without a potency. Where a structure was tested more than once in an assay, its records may differ in their call. The source made the active and inactive calls. Unless noted, the call rests on the fitted dose curve; in most records, active means well fitted curve in the direction sought with a large enough effect in the repeat runs; inconclusive means weak or mixed curves; inactive means no such curve, though single readings can be large; an effect the other way counts as inactive or inconclusive.
Experiments:
[1] = qHTS assay for small molecule agonists of the p53 signaling pathway (AID 651631; calls by dose curve; further: nearly all actives have a fitted effect of over 15% in size)
Method in brief: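 Quantitative high-throughput format: 4,000 p53RE-bla HCT-116 cells/well, 5 h pre-incubation, 16 h compound exposure at 37 °C, 2 h room-temperature substrate step, fluorescence intensity measured.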

[2] = qHTS assay for small molecule agonists of the p53 signaling pathway - cell viability (AID 651633; calls by dose curve;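 further: p53RE-bla HCT reporter cells with a stable beta-lactamase p53 reporter; series mostly up to about 83 µM; nearly all actives have a fitted effect of over 30% in size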)
Method in brief: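 p53RE-bla cells were treated with compound for 16 hours at 37 C. Cytotoxicity was then measured as CellTiter-Glo luminescence after 30 min at room temperature.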

[3] = qHTS assay for small molecules that induce genotoxicity in human embryonic kidney cells expressing luciferase-tagged ATAD5 - cell viability (AID 651634; calls by dose curve; further: nearly all actives have a fitted effect of over 25% in size)
Method in brief: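 15.5 hr compound or vehicle exposure of HEK293T cells expressing luciferase-tagged ATAD5 at 37C; live-cell protease activity is read by fluorescence after 30 min of CellTiter-Fluor.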

[4] = qHTS assay for small molecule disruptors of the mitochondrial membrane potential - cell viability (AID 720634; calls by dose curve; further: nearly all actives have a fitted effect of over 20% in size; further: potency means the concentration at half of the fitted maximal effect)
Method in brief: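 In this qHTS format, HepG2 cells plated overnight were pinned with compound, incubated 1 hr, and assayed for ATP luminescence with CellTiter-Glo after m-MPI dye addition.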

[5] = qHTS assay for small molecule disruptors of the mitochondrial membrane potential (AID 720635); further: potency means the concentration at half of the fitted maximal effect
Method in brief: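 HepG2 cells exposed to compound 1 hr at 37C, then Mito-MPS dye 30 min. Ratio read of aggregate (540/590 nm) versus monomer (490/535 nm) fluorescence.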

[6] = qHTS assay to test for compound auto fluorescence at 590 nm (red) in HepG2 cells (AID 720674)
Method in brief: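 HepG2 cells, 2,000 per well in MEM with 10% FBS, attached overnight at 37 C, then got 23 nL compound or DMSO. After 1 hr at 37 C, 5% CO2, red fluorescence was read at 540/590 nm against Rose Bengal sodium as reference.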

[7] = qHTS assay to test for compound auto fluorescence at 460 nm (blue) in HEK293 cells (AID 720678)
Method in brief: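 Measured: blue fluorescence (Ex 405/Em 460 nm) of compound-treated HEK293 cells, incubated overnight at 37C with 5% CO2 and scaled to triamterene equivalents.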

[8] = qHTS assay to test for compound auto fluorescence at 590 nm (red) in HEK293 cells (AID 720679)
Method in brief: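 Using HEK293 cells at 2,000 per well, the screen added 23 nL of each compound after cell attachment and incubated overnight (37C, 5% CO2). The plate reader then captured red-label fluorescence, Ex/Em 540/590nm.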

[9] = qHTS assay for small molecules that induce genotoxicity in human embryonic kidney cells expressing luciferase-tagged ATAD5 (AID 651632); further: nearly all actives have a fitted effect of over 15% in size
Method in brief: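 Concentration-response screen for ATAD5 upregulation in HEK293T luciferase reporter cells; 16 hr treatment at 37C, then luminescence after 30 min with Amplite at room temperature.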

[10] = qHTS assay to test for compound auto fluorescence at 535 nm (green) in HepG2 cells (AID 720675)

## O=C(O)COc1ccc(Cl)cc1Cl
[1]
  Potency: inactive
[2]
  Potency: inactive
[3]
  Potency: inactive
[4]
  Potency: inactive
[5]
  Potency: inactive
[6]
  outcome: inactive
[7]
  outcome: inactive
[8]
  outcome: inactive

## OCCOc1ccccc1
[1]
  Potency: inactive
[9]
  outcome: inactive
[2]
  Potency: inactive
[3]
  Potency: inactive
[4]
  Potency: inactive
[5]
  Potency: inactive
[6]
  outcome: inactive
[7]
  outcome: inactive
[8]
  outcome: inactive

## CCCC[n+]1ccccc1
[9]
  outcome: inactive
[2]
  Potency: inactive
[3]
  Potency: inactive
[4]
  Potency: inactive
[5]
  Potency: inactive
[6]
  outcome: inactive
[7]
  outcome: inactive
[8]
  outcome: inactive

## O=[N+]([O-])O
[3]
  Potency: inactive
[6]
  outcome: inactive
[7]
  outcome: inactive
[8]
  outcome: inactive

## CCCCCCCCCCCCOS(=O)(=O)O
[3]
  Potency: inactive
[4]
  Potency: inactive
[5]
  Potency: inactive
[6]
  outcome: inactive
[7]
  outcome: inactive
[8]
  outcome: inactive

## Cc1cc(Cl)ccc1N
[9]
  outcome: inactive
[2]
  Potency: inactive
[3]
  Potency: inactive
[4]
  Potency: inactive
[5]
  Potency: inactive
[6]
  outcome: inactive
[7]
  outcome: inactive
[8]
  outcome: inactive

## Oc1cccc2cccnc12
[3]
  Potency: inactive
[4]
  Potency: inactive
[6]
  outcome: inactive
[7]
  outcome: inactive
[8]
  outcome: inactive

## CN(C)[C@@H]1C(=O)C(C(N)=O)=C(O)[C@@]2(O)C(=O)C3=C(O)c4c(O)cccc4[C@@](C)(O)[C@H]3[C@H](O)[C@@H]12
[3]
  Potency: inactive
[4]
  Potency: inactive
[5]
  Potency: inactive and 34.4 µM (active)
[6]
  outcome: inactive
[10]
  outcome: inactive
[7]
  outcome: inactive
[8]
  outcome: inactive

## CCCC[n+]1ccccc1C
[2]
  Potency: inactive
[3]
  Potency: inactive
[4]
  Potency: inactive
[5]
  Potency: inactive
[6]
  outcome: inactive
[10]
  outcome: inactive
[7]
  outcome: inactive
[8]
  outcome: inactive

## COc1ccccc1N
[2]
  Potency: inactive
[3]
  Potency: inactive
[4]
  Potency: inactive
[5]
  Potency: inactive
[6]
  outcome: inactive
[10]
  outcome: inactive
[7]
  outcome: inactive
[8]
  outcome: inactive

## O=c1[nH]c(=O)n(Cl)c(=O)n1Cl
[3]
  Potency: inactive
[4]
  Potency: inactive
[5]
  Potency: inactive
[6]
  outcome: inactive
[7]
  outcome: inactive
[8]
  outcome: inactive

## O=c1nc(O)n(Cl)c(=O)n1Cl
[3]
  Potency: inactive
[4]
  Potency: inactive
[5]
  Potency: inactive
[6]
  outcome: inactive
[10]
  outcome: inactive
[7]
  outcome: inactive
[8]
  outcome: inactive

## CCC[N+]1(C)CCCC1
[2]
  Potency: inactive
[3]
  Potency: inactive
[4]
  Potency: inactive
[5]
  Potency: inactive
[6]
  outcome: inactive
[10]
  outcome: inactive
[7]
  outcome: inactive
[8]
  outcome: inactive

## O=C(O)c1ccccc1O
[3]
  Potency: inactive

## O=C(O)CCl
[2]
  Potency: inactive
[3]
  Potency: inactive
[4]
  Potency: inactive
[5]
  Potency: inactive
[6]
  outcome: inactive
[10]
  outcome: inactive
[7]
  outcome: inactive
[8]
  outcome: inactive

## CCC[N+]1(C)CCCCC1
[2]
  Potency: inactive
[3]
  Potency: inactive
[4]
  Potency: inactive
[5]
  Potency: inactive
[6]
  outcome: inactive
[7]
  outcome: inactive
[8]
  outcome: inactive

## CCCC[N+]1(C)CCCCC1
[2]
  Potency: inactive
[3]
  Potency: inactive
[4]
  Potency: inactive
[5]
  Potency: inactive
[6]
  outcome: inactive
[7]
  outcome: inactive
[8]
  outcome: inactive

## C=CCOC(Cn1ccnc1)c1ccc(Cl)cc1Cl (stereo not given)
[2]
  Potency: inactive
[3]
  Potency: inactive
[4]
  Potency: inactive
[6]
  outcome: inactive
[10]
  outcome: inactive
[7]
  outcome: inactive
[8]
  outcome: inactive

## O=C(O)C(Cl)Cl
[2]
  Potency: inactive
[3]
  Potency: inactive
[4]
  Potency: inactive
[5]
  Potency: inactive
[6]
  outcome: inactive
[10]
  outcome: inactive
[7]
  outcome: inactive
[8]
  outcome: inactive

## COP(=O)(OC)OC=C(Cl)Cl
[2]
  Potency: inactive
[3]
  Potency: inactive
[4]
  Potency: inactive
[5]
  Potency: inactive
[6]
  outcome: inactive
[7]
  outcome: inactive
[8]
  outcome: inactive

## CCCn1cc[n+](C)c1
[3]
  Potency: inactive
[4]
  Potency: inactive
[5]
  Potency: inactive
[6]
  outcome: inactive
[7]
  outcome: inactive
[8]
  outcome: inactive

## CC(Cl)(Cl)C(=O)O
[9]
  outcome: inactive
[3]
  Potency: inactive
[4]
  Potency: inactive
[5]
  Potency: inactive
[6]
  outcome: inactive
[7]
  outcome: inactive
[8]
  outcome: inactive

## CCCCn1cc[n+](C)c1
[3]
  Potency: inactive
[4]
  Potency: inactive
[5]
  Potency: inactive
[6]
  outcome: inactive
[7]
  outcome: inactive
[8]
  outcome: inactive

## CCCCCCCCn1cc[n+](C)c1
[2]
  Potency: inactive
[3]
  Potency: inactive
[4]
  Potency: inactive
[6]
  outcome: inactive
[7]
  outcome: inactive
[8]
  outcome: inactive

## CCCC[n+]1ccc(C)cc1
[2]
  Potency: inactive
[3]
  Potency: inactive
[4]
  Potency: inactive and 48.3 µM (active)
[6]
  outcome: inactive
[7]
  outcome: inactive
[8]
  outcome: inactive

## CCCCCCCCCCCCn1cc[n+](C)c1
[4]
  Potency: 154 nM (active) and inactive
[6]
  outcome: inactive
[7]
  outcome: inactive
[8]
  outcome: inactive

## CCCCCCCCCCn1cc[n+](C)c1
[2]
  Potency: inactive
[3]
  Potency: inactive
[4]
  Potency: inactive
[6]
  outcome: inactive
[7]
  outcome: inactive
[8]
  outcome: inactive

## CC(=O)O
[2]
  Potency: inactive
[3]
  Potency: inactive
[6]
  outcome: inactive
[7]
  outcome: inactive
[8]
  outcome: inactive

## CCCCn1cc[n+](C)c1C
[2]
  Potency: inactive
[3]
  Potency: inactive
[4]
  Potency: inactive
[5]
  Potency: inactive
[6]
  outcome: inactive
[7]
  outcome: inactive
[8]
  outcome: inactive

## Nc1ccc(Cl)cc1
[2]
  Potency: inactive
[3]
  Potency: inactive
[4]
  Potency: inactive
[5]
  Potency: inactive
[6]
  outcome: inactive
[10]
  outcome: inactive
[7]
  outcome: inactive
[8]
  outcome: inactive

## CCn1cc[n+](C)c1C
[2]
  Potency: inactive
[3]
  Potency: inactive
[4]
  Potency: inactive
[5]
  Potency: inactive
[6]
  outcome: inactive
[7]
  outcome: inactive
[8]
  outcome: inactive

## CC[N+]1(C)CCCC1
[2]
  Potency: inactive
[3]
  Potency: inactive
[4]
  Potency: inactive
[5]
  Potency: inactive
[6]
  outcome: inactive
[7]
  outcome: inactive
[8]
  outcome: inactive

## O=S(=O)(O)O
[3]
  Potency: inactive
[4]
  Potency: inactive
[5]
  Potency: inactive
[6]
  outcome: inactive
[7]
  outcome: inactive
[8]
  outcome: inactive

## CC[N+](CC)(CC)CC
[2]
  Potency: inactive
[3]
  Potency: inactive
[4]
  Potency: inactive
[5]
  Potency: inactive
[6]
  outcome: inactive
[7]
  outcome: inactive
[8]
  outcome: inactive

## C[N+](C)(C)Cc1ccccc1
[2]
  Potency: inactive
[3]
  Potency: inactive
[4]
  Potency: inactive
[5]
  Potency: inactive
[6]
  outcome: inactive
[7]
  outcome: inactive
[8]
  outcome: inactive

## CCCCCCn1cc[n+](C)c1
[2]
  Potency: inactive
[3]
  Potency: inactive
[4]
  Potency: inactive
[5]
  Potency: 11 µM (active) and 24.5 µM (active) and 22.2 µM (active)
[6]
  outcome: inactive
[10]
  outcome: inactive
[7]
  outcome: inactive
[8]
  outcome: inactive

Reference: PubChem BioAssay (Tox21)
